# PubChem BioAssay AID2158 (National Center for Advancing Translational Sciences (NCATS), 2009)
# Where “and” joins values, the source holds several entries; their conditions need not be identical. Equal entries are not always repeated. Inconclusive results are not listed. Unmarked numbers belong to inactive results. Calls of active or inactive are those of the source. Calls come from the whole dose curve; as a rule, active = well fitted inhibition curve with a large enough effect; inconclusive = small, poorly fitted or top-dose-only effect; inactive = no such curve, though single readings can be large or run the other way.
# Target: Cruzipain (Trypanosoma cruzi) (UniProt P25779)
# Assay: Confirmation qHTS Assay for Inhibitors of Cruzain; note: nearly all actives have a fitted effect of over 40% in size;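 for activity change, negative = inhibition: plate controls were uninhibited enzyme control for no effect and buffer wells lacking enzyme for full effect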
# Conditions: purified cruzain, Z-FR-AMC fluorescence, 0.01% Triton
# Procedure, shortened: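 Reaction progress from the 60 s rise in AMC fluorescence (ex 360, em 450 nm) after adding 2 uM Z-FR-AMC. Before this, 1.5 nM cruzain sat 15 min at room temperature with compound in pH 5.5 acetate buffer with 5 mM DTT and 0.01% Triton X-100.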
# Potency is the fitted concentration of half-maximal effect.
# Sequence of Cruzipain (Trypanosoma cruzi) (P25779 123-467 limits assumed): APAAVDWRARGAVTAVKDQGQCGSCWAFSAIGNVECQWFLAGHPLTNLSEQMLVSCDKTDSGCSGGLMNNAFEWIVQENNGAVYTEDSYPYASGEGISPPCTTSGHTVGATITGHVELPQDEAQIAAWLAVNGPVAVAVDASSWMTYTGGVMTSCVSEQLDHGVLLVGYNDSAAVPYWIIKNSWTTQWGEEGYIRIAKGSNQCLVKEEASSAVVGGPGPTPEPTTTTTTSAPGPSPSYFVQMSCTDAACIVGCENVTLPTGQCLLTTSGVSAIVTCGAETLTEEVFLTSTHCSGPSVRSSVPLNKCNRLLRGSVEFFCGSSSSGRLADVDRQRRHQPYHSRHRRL
SMILES,Potency,"activity change, negative = inhibition"
C=CCNC(=O)c1ccc2nc(-c3ccco3)c(-c3ccco3)nc2c1,15800 nM (active),
CCOc1ccc(-c2nn3c(-c4cc(-c5ccccc5)n[nH]4)nnc3s2)cc1,,-7.68% and -5.69%
Cc1ccccc1Nc1nc(C#N)nc(NC2CCCC2)n1,708 nM (active),
N#Cc1nc(Nc2cccc(Cl)c2)c2ncn(C3CCCC3)c2n1,50.1 nM (active),
CCOC(=O)c1ccc(N2CSC3=C(C#N)C(c4cccs4)CC(=O)N3C2)cc1 (stereo not given),,-9.35%
N#Cc1nc(N2CCOCC2)nc(N2CCOCC2)n1,3.55 µM (active) and 5.01 µM (active),
N#Cc1nc(Nc2cc(F)cc(F)c2)c2ncn(C3CCCC3)c2n1,22.4 nM (active),
Cc1ccc2[nH]c(=O)c(CN(Cc3ccccc3)Cc3nnnn3Cc3ccccc3)cc2c1,,-15.4%
N#Cc1nc(Nc2ccc(C(F)(F)F)cc2)nc(NC2CCCC2)n1,,2.22%
N#Cc1nc(N(c2ccccc2)c2ccccc2)nc(-n2cccc2)n1,2510 nM (active),
CN(c1ccccc1)c1nc(C#N)nc(N2CCOCC2)n1,1260 nM (active),
CC(C)(C)OC(=O)Cc1nnc(-c2nc3ccccc3[nH]2)o1,,-0.371%
CC(C)C[C@H](N)c1nnc(S(=O)(=O)Cc2ccc(F)cc2)o1,,-25.7%
CCNc1nc(C#N)nc2c1ncn2-c1cc(F)cc(F)c1,224 nM (active),
CCN(CC)c1nc(C#N)nc(N(CC)CC)n1,17.8 µM (active) and 14.1 µM (active),
